{"source": "the supplement of paper PMC12067093", "about": "“Discovery and optimisation of a covalent ligand for TRIM25 and its application to targeted protein ubiquitination” (Chemical Science, 2025)", "note": "The full data set covers some 21,000 targets. This sample favours those with the largest changes.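 Also: competitive chemoproteomic profiling in live THP-1 cells with an iodoacetamide desthiobiotin (IA-DTB) probe, comparing probe-labelled peptide intensities in compound-treated cells against DMSO-treated controls.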", "data": [{"compound": "CC1Cc2ccccc2N1C(=O)C1CCCN(C1)C(=O)CCl (mixture of isomers) [TRIM25 ligand 11 (diastereomer mixture)]", "assay": "probe-labelled cysteine peptide fold change vs DMSO (competition) (log2 fold change); higher = less target engagement (more negative = stronger competition)", "conditions": "50 µM; THP-1; incubation time: 4 h", "values": [{"target": "PDLIM7_Q9NR12_370_MTWHVHCFTCAACK (UniProt Q9NR12)", "probe-labelled cysteine peptide fold change": 0.119}, {"target": "OSBPL3_Q9H4L5_114_CIDLDTEEHIYHLK (UniProt Q9H4L5)", "probe-labelled cysteine peptide fold change": 0.0383}, {"target": "PASK_Q96RG2_759+761_ELFFSDQTDQTSSNCSCATSELR (UniProt Q96RG2)", "probe-labelled cysteine peptide fold change": 0.0688}, {"target": "NUP133_Q8WUM0_457_IVFNAQGDSVLGAGACGGVPIIFSR (UniProt Q8WUM0)", "probe-labelled cysteine peptide fold change": -0.142}, {"target": "OTX1_P32242_340_LNFNSPDCLDYK (UniProt P32242)", "probe-labelled cysteine peptide fold change": -0.0204}, {"target": "NSUN2_Q08J23_673+678_YEPDSANPDALQCPIVLCGWR (UniProt Q08J23)", "probe-labelled cysteine peptide fold change": 0.0634}, {"target": "NUP205_Q92621_1032_TCLHAILNILEK (UniProt Q92621)", "probe-labelled cysteine peptide fold change": -0.0819}, {"target": "OSBPL1A_Q9BXW6_520_DCGGGDALSNGIK (UniProt Q9BXW6)", "probe-labelled cysteine peptide fold change": 0.0314}, {"target": "NOL10_Q9BSC4_147_DFSYHYPSCDLYFVGASSEVYR (UniProt Q9BSC4)", "probe-labelled cysteine peptide fold change": -0.299}, {"target": "NUS1_Q96E22_235_QKRPTDLDVDTLASLLSSNGCPDPDLVLK (UniProt Q96E22)", "sequence (Q96E22 whole entry, looked up)": "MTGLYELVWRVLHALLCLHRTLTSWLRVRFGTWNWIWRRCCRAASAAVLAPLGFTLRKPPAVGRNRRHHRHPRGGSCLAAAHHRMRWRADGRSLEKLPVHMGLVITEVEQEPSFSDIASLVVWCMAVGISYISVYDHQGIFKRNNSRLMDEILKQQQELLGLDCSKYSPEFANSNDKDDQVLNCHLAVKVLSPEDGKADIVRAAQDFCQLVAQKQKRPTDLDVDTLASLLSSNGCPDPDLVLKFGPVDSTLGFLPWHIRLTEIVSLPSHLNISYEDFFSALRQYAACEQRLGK", "probe-labelled cysteine peptide fold change": -0.641}, {"target": "OAT_P04181_150_VLPMNTGVEAGETACK (UniProt P04181)", "probe-labelled cysteine peptide fold change": 0.0487}, {"target": "PDS5B_Q9NTI5_732_YAIHCIHAIFSSK (UniProt Q9NTI5)", "probe-labelled cysteine peptide fold change": 0.0228}, {"target": "NUDT4B_A0A024RBG1_28_AACLCFR<|>NUDT3_O95989_25_AACLCFR<|>NUDT10_Q8NFP7_24_AACLCFR<|>NUDT11_Q96G61_24_AACLCFR<|>NUDT4_Q9NZJ9_25_AACLCFR (UniProt Q9NZJ9+Q8NFP7+Q96G61+O95989)", "probe-labelled cysteine peptide fold change": 0.0838}, {"target": "OSBPL9_Q96SU4_577_SILTVPWVELGGECNINCSK (UniProt Q96SU4)", "sequence (Q96SU4 whole entry, looked up)": "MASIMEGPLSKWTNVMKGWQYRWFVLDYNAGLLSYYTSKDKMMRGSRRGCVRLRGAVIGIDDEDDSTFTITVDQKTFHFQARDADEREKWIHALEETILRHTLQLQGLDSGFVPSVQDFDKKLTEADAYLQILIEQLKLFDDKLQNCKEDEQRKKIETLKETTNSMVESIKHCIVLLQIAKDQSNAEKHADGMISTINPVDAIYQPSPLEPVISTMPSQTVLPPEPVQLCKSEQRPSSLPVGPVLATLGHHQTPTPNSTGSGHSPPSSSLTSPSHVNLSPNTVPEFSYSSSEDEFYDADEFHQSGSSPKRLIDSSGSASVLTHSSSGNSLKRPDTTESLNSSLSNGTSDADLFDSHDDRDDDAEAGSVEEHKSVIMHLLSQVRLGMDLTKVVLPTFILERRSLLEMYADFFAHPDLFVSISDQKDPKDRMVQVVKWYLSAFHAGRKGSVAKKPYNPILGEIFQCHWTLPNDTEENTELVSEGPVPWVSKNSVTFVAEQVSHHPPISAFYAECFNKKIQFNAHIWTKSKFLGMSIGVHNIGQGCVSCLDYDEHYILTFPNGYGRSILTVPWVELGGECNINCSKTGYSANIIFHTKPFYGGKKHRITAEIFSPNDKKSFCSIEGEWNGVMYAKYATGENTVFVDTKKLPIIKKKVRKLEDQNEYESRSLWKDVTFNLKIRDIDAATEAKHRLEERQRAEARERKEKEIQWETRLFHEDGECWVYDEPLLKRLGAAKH", "probe-labelled cysteine peptide fold change": 0.198}, {"target": "NLRX1_Q86UT6_713_CTVVAAVLGSGR (UniProt Q86UT6)", "probe-labelled cysteine peptide fold change": 0.223}, {"target": "NSUN6_Q8TEA1_242_ILDLCAAPGGK (UniProt Q8TEA1)", "sequence (Q8TEA1 whole entry)": "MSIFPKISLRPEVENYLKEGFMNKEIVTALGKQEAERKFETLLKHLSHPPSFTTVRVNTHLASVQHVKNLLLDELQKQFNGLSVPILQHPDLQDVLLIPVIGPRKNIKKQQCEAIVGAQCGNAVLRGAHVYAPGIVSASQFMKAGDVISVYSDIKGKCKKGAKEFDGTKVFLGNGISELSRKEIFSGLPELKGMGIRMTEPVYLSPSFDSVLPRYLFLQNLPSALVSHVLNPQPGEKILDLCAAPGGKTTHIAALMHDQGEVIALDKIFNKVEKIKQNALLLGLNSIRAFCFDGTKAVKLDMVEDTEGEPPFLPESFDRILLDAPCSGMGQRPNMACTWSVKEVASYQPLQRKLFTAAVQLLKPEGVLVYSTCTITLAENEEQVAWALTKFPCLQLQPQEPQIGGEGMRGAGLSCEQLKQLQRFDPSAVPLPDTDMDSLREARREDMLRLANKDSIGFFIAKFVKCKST", "probe-labelled cysteine peptide fold change": -0.0703}, {"target": "PAICS_P22234_266_SESQCR (UniProt P22234)", "probe-labelled cysteine peptide fold change": 1.12}, {"target": "NOL9_Q5SY16_219_WSMQNFSPQCSIVLLEHLK (UniProt Q5SY16)", "probe-labelled cysteine peptide fold change": 0.0078}, {"target": "NLRX1_Q86UT6_259_LAGTGLCSDPEEPQEPAAIIVNLLR (UniProt Q86UT6)", "probe-labelled cysteine peptide fold change": -0.746}, {"target": "PAK3_O75914_424_LTDFGFCAQITPEQSKR (UniProt O75914)", "probe-labelled cysteine peptide fold change": -0.161}, {"target": "OSBPL1A_Q9BXW6_340_EDWLEAIEEHSAYSTHYCSQDQLTDEEEEDTVSAADLKK (UniProt Q9BXW6)", "probe-labelled cysteine peptide fold change": -0.153}, {"target": "NUDC_Q9Y266_188_WTQTLSELDLAVPFCVNFR (UniProt Q9Y266)", "sequence (Q9Y266 whole entry)": "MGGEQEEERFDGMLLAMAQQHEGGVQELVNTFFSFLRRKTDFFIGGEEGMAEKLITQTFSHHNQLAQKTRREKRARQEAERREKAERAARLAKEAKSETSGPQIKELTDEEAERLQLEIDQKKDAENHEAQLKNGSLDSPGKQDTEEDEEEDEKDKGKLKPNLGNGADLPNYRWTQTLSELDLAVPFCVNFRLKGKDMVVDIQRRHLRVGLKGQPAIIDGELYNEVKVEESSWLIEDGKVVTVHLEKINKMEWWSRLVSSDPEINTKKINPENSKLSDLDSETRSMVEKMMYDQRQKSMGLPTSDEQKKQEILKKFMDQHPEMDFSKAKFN", "probe-labelled cysteine peptide fold change": 0.00376}, {"target": "NFIX_Q14938_6_MYSPYCLTQDEFHPFIEALLPHVR (UniProt Q14938)", "probe-labelled cysteine peptide fold change": -0.567}, {"target": "NCKIPSD_Q9NZQ3_138_QPNGVCR (UniProt Q9NZQ3)", "probe-labelled cysteine peptide fold change": -0.32}, {"target": "NUP98_P52948_1711_HIQQVDCSGNDLEQLHIK (UniProt P52948)", "probe-labelled cysteine peptide fold change": 0.108}, {"target": "PALD1_Q9ULE6_631_IPMPDFCAPREEDFDQLLEALR (UniProt Q9ULE6)", "probe-labelled cysteine peptide fold change": 0.057}, {"target": "PA2G4_Q9UQ80_296_MGVVECAKHELLQPFNVLYEK (UniProt Q9UQ80)", "probe-labelled cysteine peptide fold change": -0.434}, {"target": "NIT2_Q9NQR4_153_VGLGICYDMR (UniProt Q9NQR4)", "sequence (Q9NQR4 whole entry, looked up)": "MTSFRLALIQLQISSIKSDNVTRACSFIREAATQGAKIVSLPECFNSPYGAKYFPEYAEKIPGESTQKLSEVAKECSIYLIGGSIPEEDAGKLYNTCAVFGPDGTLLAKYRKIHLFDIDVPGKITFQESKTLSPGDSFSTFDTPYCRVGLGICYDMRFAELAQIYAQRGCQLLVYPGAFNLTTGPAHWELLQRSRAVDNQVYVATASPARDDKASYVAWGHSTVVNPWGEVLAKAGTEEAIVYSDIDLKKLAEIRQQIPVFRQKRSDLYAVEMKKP", "probe-labelled cysteine peptide fold change": -1.18}, {"target": "PACSIN2_Q9UNF0_465_MEDEDEQGWCK (UniProt Q9UNF0)", "sequence (Q9UNF0 whole entry, looked up)": "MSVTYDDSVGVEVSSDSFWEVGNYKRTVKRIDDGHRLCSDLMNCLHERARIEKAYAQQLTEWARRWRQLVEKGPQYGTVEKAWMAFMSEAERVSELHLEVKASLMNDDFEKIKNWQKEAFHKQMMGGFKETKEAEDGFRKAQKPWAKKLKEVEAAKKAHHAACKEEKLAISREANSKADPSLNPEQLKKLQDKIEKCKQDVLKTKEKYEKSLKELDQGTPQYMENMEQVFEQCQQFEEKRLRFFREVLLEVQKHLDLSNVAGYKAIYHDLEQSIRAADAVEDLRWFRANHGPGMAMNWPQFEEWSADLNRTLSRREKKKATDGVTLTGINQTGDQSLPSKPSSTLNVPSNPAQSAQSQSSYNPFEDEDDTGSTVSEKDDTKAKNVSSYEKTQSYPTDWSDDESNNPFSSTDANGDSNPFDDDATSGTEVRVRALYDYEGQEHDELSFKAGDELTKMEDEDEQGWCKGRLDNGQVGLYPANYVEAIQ", "probe-labelled cysteine peptide fold change": 0.00577}, {"target": "NUP93_Q8N1F7_328_CGDLLAASQVVNR (UniProt Q8N1F7)", "sequence (Q8N1F7 whole entry, looked up)": "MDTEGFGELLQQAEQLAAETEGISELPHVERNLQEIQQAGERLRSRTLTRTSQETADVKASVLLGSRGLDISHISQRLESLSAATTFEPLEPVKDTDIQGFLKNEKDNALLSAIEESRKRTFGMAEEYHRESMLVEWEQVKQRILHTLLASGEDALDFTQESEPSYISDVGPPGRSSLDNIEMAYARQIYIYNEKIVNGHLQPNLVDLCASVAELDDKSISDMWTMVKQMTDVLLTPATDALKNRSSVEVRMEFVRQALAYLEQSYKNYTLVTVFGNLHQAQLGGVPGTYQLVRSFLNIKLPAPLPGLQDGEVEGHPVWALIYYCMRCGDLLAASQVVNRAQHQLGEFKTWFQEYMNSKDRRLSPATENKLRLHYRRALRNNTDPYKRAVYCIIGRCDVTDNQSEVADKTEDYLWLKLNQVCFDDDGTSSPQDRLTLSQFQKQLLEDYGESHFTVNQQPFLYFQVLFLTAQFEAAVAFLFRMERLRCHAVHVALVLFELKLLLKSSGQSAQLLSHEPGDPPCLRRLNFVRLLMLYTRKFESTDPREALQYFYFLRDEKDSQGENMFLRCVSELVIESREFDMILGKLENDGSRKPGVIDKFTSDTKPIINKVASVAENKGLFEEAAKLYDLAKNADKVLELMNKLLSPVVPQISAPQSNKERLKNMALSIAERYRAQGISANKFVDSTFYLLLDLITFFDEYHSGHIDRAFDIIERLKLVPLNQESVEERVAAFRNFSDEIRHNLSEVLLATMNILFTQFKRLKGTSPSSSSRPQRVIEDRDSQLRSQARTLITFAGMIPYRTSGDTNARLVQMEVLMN", "probe-labelled cysteine peptide fold change": 0.221}, {"target": "NEDD4_P46934-4_4_ATCAVEVFGLLEDEENSR (UniProt P46934)", "probe-labelled cysteine peptide fold change": -0.509}, {"target": "NT5DC2_Q9H857_475_FSDLYMASLSCLLNYR (UniProt Q9H857)", "sequence (Q9H857 whole entry)": "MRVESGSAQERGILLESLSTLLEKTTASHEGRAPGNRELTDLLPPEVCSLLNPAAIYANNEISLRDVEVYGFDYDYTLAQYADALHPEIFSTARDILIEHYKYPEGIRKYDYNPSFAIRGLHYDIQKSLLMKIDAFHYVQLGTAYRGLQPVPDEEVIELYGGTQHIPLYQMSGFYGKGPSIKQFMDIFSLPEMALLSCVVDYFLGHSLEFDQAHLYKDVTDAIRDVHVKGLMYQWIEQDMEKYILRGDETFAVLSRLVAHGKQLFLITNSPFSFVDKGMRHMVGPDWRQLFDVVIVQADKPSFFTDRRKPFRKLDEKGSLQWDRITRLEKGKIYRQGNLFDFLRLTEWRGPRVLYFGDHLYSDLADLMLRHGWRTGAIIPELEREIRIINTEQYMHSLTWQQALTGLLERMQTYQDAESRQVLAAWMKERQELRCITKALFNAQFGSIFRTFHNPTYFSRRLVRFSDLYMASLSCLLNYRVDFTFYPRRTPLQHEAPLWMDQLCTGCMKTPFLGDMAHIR", "probe-labelled cysteine peptide fold change": 0.0662}, {"target": "PADI2_Q9Y2J8_629_GLLEPLGLECTFIDDISAYHK (UniProt Q9Y2J8)", "probe-labelled cysteine peptide fold change": 0.0618}, {"target": "NUTF2_P61970_80_IQHSITAQDHQPTPDSCIISMVVGQLKADEDPIMGFHQMFLLK (UniProt P61970)", "sequence (P61970 whole entry, looked up)": "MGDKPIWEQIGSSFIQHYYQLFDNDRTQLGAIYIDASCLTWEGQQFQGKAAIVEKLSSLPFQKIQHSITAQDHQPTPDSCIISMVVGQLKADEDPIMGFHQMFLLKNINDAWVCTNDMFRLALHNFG", "probe-labelled cysteine peptide fold change": -0.409}, {"target": "NIT1_Q86X76_251+259_AIETQCYVVAAAQCGR (UniProt Q86X76)", "probe-labelled cysteine peptide fold change": 0.575}, {"target": "NFX1_Q12986_295_STCDSENLAVINK (UniProt Q12986)", "probe-labelled cysteine peptide fold change": -0.0282}, {"target": "PARK7_Q99497_46_VTVAGLAGKDPVQCSR (UniProt Q99497)", "sequence (Q99497 whole entry, looked up)": "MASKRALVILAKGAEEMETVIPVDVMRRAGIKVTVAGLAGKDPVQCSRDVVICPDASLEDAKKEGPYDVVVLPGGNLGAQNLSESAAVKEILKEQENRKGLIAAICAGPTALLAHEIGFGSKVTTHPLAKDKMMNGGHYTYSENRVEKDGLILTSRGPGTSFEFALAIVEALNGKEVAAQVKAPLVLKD", "probe-labelled cysteine peptide fold change": -0.213}, {"target": "P4HA1_P13674_293_QKYEMLCR (UniProt P13674)", "sequence (P13674 whole entry, looked up)": "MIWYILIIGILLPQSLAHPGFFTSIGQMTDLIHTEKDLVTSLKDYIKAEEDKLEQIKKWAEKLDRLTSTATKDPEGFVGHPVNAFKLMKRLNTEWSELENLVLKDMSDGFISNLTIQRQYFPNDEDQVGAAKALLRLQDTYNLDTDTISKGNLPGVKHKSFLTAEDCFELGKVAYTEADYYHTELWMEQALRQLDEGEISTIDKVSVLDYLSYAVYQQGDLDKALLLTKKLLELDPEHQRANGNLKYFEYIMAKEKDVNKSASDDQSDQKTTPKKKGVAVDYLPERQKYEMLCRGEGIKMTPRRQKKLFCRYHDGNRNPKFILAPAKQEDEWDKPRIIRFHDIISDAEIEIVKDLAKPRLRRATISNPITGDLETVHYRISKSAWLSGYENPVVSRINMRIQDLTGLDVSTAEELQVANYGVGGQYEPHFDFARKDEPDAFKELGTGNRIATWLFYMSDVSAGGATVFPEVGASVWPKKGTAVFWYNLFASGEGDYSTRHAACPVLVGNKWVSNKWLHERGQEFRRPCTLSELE", "probe-labelled cysteine peptide fold change": -0.162}, {"target": "NCDN_Q9UBB6-2_5_ASDCEPALNQAEGR (UniProt Q9UBB6)", "probe-labelled cysteine peptide fold change": -0.297}, {"target": "PAFAH1B1_P43034_281_EHEHVVECISWAPESSYSSISEATGSETK (UniProt P43034)", "probe-labelled cysteine peptide fold change": 0.158}]}]}
